Source: PubChem (several laboratories)
Only some compounds are listed: those with a hit (about 2% of all), similar ones and a draw of the others.
PKD1 kinase inh: inhibitors of human PKD1 kinase; 200,000 compounds, 0.056% hits; inhibition, % (test concentration not listed); PKD1 kinase fluorescence polarization assay; AID 797; in the data active = inhibition above about 50%
Wee1 stabilizer: inhibitors of human Wee1 degradation. 220,000 compounds, 1.2% hits. reporter increase, % at 5 µM. AID 1321. HeLa Luc-Wee1K328M stability, luciferase luminescence; 100% = proteasome inhibitor MG132 effect;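 active = activation above the mean of all tested compounds plus 3 SD, set per screening run, cut at about 8.8% in these data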;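 also: cells exposed to compound for 20 h before luminescence read; 0% = DMSO alone and 100% = MG132 at 30 µM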
Target sequence (P30291 whole entry K328M): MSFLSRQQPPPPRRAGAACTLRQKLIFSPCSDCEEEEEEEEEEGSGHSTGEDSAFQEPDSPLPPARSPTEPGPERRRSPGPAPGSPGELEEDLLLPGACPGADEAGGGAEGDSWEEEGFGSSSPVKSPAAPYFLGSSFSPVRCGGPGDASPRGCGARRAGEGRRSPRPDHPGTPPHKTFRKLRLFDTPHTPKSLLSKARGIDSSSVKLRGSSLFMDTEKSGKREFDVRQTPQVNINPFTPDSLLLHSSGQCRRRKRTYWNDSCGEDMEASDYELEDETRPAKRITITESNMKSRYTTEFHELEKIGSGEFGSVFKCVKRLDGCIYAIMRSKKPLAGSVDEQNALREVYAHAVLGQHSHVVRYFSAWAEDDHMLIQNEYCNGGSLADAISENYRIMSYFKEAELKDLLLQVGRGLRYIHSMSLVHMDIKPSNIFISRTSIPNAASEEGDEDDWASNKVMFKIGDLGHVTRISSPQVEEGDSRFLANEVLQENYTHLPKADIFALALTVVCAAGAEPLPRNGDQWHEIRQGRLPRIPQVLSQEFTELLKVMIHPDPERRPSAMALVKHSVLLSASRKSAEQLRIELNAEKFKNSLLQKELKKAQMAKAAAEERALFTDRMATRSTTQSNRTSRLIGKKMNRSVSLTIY
Hsp70 activator: switches on Hsp70 transcription; HeLa Hsp70 promoter luciferase reporter, luminescence; scaled: vehicle 0, proteasome-inhibitor control 100%; activation, % at 10 µM; 200,000 compounds, 0.04% hits; AID 1203;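 active = activation above the mean across all tested compounds plus 3 SD, cutoff set per campaign, cut at about 5.5% in these data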;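 also: 100% = MG132 at 30 µM as the positive control and 0% = DMSO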
Efa HMGR inh: E. faecalis class II HMG-CoA reductase inhibition | purified E. faecalis HMGR, NADPH absorbance 340 nm kinetic | inhibition, % at 10 µM | 190,000 compounds, 0.41% hits | AID 1066;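 active = inhibition above a set limit, the median over all tested compounds plus 3 SD, cut at about 9.5% in these data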;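 also: enzyme runs in reverse so mevalonate oxidation gives rising NADPH absorbance; 0% = complete reaction with DMSO and 100% = background rate lacking mevalonate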
Arbovirus inh: arbovirus infection inhibition. inhibition, % at 10 µM. 200,000 compounds, 0.37% hits. arbovirus infection cell-based antiviral screen; in the data active = inhibition above about 30%
* marks the source's active call; other numbers are inactive results; / = no result given.

SMILES	PKD1 kinase inh	Wee1 stabilizer	Hsp70 activator	Efa HMGR inh	Arbovirus inh
O=C(CCCN1C(=O)/C(=C\c2cccs2)SC1=S)NNC(=O)c1cccnc1	-5	10*	0	-3	-6
COCCSc1nnc(NC(=O)C(C)(C)C)s1	-4	8.8*	0	-1	-4
O=C(CN1C(=O)C2C3C=CC(C3)C2C1=O)Nc1ccc(S(=O)(=O)N2CCCCC2)cc1 (configuration not stated)	0	1	0	-5	4
Cc1cc(C(F)(F)F)nn2cnnc12	-2	1	0	-5	3
N#CC1=C(SCC(=O)Nc2ccccc2)NC(=O)CC1c1ccc(O)cc1 (configuration not stated)	-17	0	0	3	42*
COc1ccc(-c2csc(NC(=O)c3ccco3)n2)cc1	-4	6	0	-4	65*
CC1CCN(C(=O)CN2C(=O)c3ccccc3S2(=O)=O)CC1	2	9.3*	0	-4	-4
Cc1nc2ccc(F)cc2cc1C(=O)NCc1ccco1	-7	-2	0	-1	7
O=[N+]([O-])c1ccc(N/N=C/c2ccc(O)c(O)c2O)c(S(=O)(=O)N2CCOCC2)c1	-1	1	0	22*	-9
Cc1ccc(-c2ccc(SCC(=O)c3ccccc3)nn2)cc1	1	5	0	-4	-24
COc1ccc(C(=O)NNC(=O)OC(C)(C)C)cc1	/	-2	/	/	/
COc1ccc(NC(=O)Nc2ccccc2F)cc1Cl	8	4	0	-7	-10
CCCC1C2C(=O)N(c3cccc(C)c3)C(=O)C2ON1c1ccccc1 (configuration not stated)	/	-2	/	/	/
CCN(CC)S(=O)(=O)c1cccc(C(=O)NC(C)C(c2cccs2)N2CCCC2)c1 (configuration not stated)	-2	-2	0	-1	-5
CCN(CC)C(=S)SC1=CCS(=O)(=O)C1	-4	10*	0	-5	2
CCOC(=O)c1ccccc1NC(=O)C(C)Oc1ccccc1 (configuration not stated)	-5	9.7*	0	-14	1
O=C(Cn1ncc(Cl)c(Cl)c1=O)NCC1CCCCC1	-3	0	0	-1	-43
CC(C(=O)Nc1ccc(S(=O)(=O)N2CCOCC2)cc1)N1CCN(c2ccccn2)CC1 (configuration not stated)	-4	-3	0	13*	22
CCCCNC(=O)c1ccccc1NC(=O)CCSc1ccccc1	-8	-1	0	15*	6
COC(=O)c1ccccc1NC(=O)CN1CCC(NC(=O)c2ccccc2C)CC1	-5	3	0	-2	83*
CCOCC(=O)Nc1ccccc1C(=O)N1CCOCC1	1	-2	0	1	8
Cn1cc(CN2CCN(c3ccccc3)CC2)c2ccccc21	6	4	0	-10	36*
Cn1nnnc1SCC1=C(C(=O)O)N2C(=O)C(NC(=O)C3CC3c3ccccc3)C2SC1 (configuration not stated)	14	11*	0	-2	2
Cc1cccc(C(=O)NC(=S)N2CCc3ccccc3C2)c1	5	0	-1	-6	-5
CC(=O)Nc1ccc(OCC(O)Cn2c(C(C)C)nc3ccccc32)cc1 (configuration not stated)	-11	-1	0	11*	-1
SMILES	PKD1 kinase inh	Wee1 stabilizer	Hsp70 activator	Efa HMGR inh	Arbovirus inh
Cc1sc2ncn(Cc3ccccc3F)c(=O)c2c1C	-2	4	0	-5	-8
O=C1c2nc3ccccn3c2C(=O)N1Cc1ccccc1	6	-3	0	5	3
CC(=O)c1ccc(S(=O)(=O)N2CCN(C)CC2)cc1	-6	-4	0	-2	-5
O=c1oc(-c2ccccc2NS(=O)(=O)c2ccc3ccccc3c2)nc2ccccc12	-12	-1	0	-4	30*
C=CCn1c(SC(C)C(N)=O)nc2sc(CC)cc2c1=O (configuration not stated)	4	-2	0	-9	32*
Clc1ccc(-c2cn3c(n2)CCC3)cc1	3	9.4*	0	-10	-1
O=C1OC(N2CCN(C(=O)c3ccco3)CC2)c2ccccc21 (configuration not stated)	-12	-1	-1	-4	-2
CCc1ccc2nc(Nc3nc(COC)cc(=O)[nH]3)nc(C)c2c1	2	-1	0	2	0
CCOC(=O)Cc1nnc(NC(=O)CSc2nc3ccccc3[nH]2)s1	/	-3	/	/	/
COc1ccc(NC(=S)NCc2cccn2C)cc1	0	0	0	-15	1
O=C(Oc1ccc(=O)n(-c2ccccc2)n1)c1ccc(Cl)cc1	-7	2	0	0	-5
Cc1ccc(OCCn2cccn2)c(C)c1	1	-2	0	1	-2
CCN(CC)C(=O)c1cnn(-c2ccccc2)c1NC(=O)c1cccs1	-5	5	0	9.6*	4
COC(=O)C1CCN(C(=O)CN2C(=O)NC(CCc3ccccc3)C2=O)CC1 (configuration not stated)	1	-4	0	-2	5
Cc1cc(Cl)c(S(=O)(=O)Nc2cccc(O)c2)cc1OCC(N)=O	-13	9.9*	1	6	-3
O=C(NNC(=S)NC(=O)c1ccco1)c1ccc(F)cc1	/	10*	/	/	/
CCN(CC)S(=O)(=O)c1cccc(NC2=NCCCCC2)c1	/	1	/	/	/
Cc1cc(C)c2nc(SCC(=O)NNC(=O)c3ccco3)c(C)cc2c1	-3	1	0	-5	1
CNc1ccccc1C(C)(C)c1cc(-c2cccc(OC)c2)no1	1	-3	0	-3	32*
COc1ccc(C(=O)N2N=C(c3cccc(OC)c3)CC2(O)C(F)(F)F)cc1 (configuration not stated)	-3	2	0	-12	7
CCOc1ccc(S(=O)(=O)Nc2ccc(C(=O)NN)cc2)cc1	/	-2	/	/	/
COCc1cc(=O)[nH]c(Nc2nc3ccc(C)cc3o2)n1	-4	8.9*	0	-2	-18
CC(NC(=O)c1ccccc1Cl)C1COc2ccccc2O1 (configuration not stated)	0	4	0	-4	3
CCc1ccc(S(=O)(=O)c2ccc(-n3nc(C)cc3N)cc2)cc1	-1	-3	0	-1	33*
CCOC(=O)c1c(NC(=O)COc2ncnc3ccccc23)sc(C)c1CC	-1	-3	0	-5	13
O=C(O)C1CCC(CNCc2ccccc2Cl)CC1 (configuration not stated)	-9	-1	0	3	-3
O=C(COc1ccccc1N1C(=O)C2C3C=CC(C3)C2C1=O)c1ccccc1 (configuration not stated)	/	-4	/	/	/
CCOC(=O)COc1cc(N)c(Cl)cc1Cl	-2	13*	0	-5	5
CCOC(=O)C1=C(C)N(C)C(=S)NC1c1ccccc1 (configuration not stated)	-3	3	0	1	7
